# Experimental data taken from PubChem BioAssay (Tox21).
# Records with an inconclusive call do not appear. Entries that show only a call come without a potency. Active and inactive are the calls of the source. Unless noted, calls follow the shape of the dose curve; as a rule, active = well fitted curve in the direction sought with a large enough effect in the repeat runs; inconclusive = weak or mixed curves; inactive = no such curve, though single readings can be large; an effect the other way counts as inactive or inconclusive.
# Assays:
# [1] = qHTS assay to identify small molecule agonists of the peroxisome proliferator-activated receptor delta (PPARd) signaling pathway - cell viability counter screen (AID 743211); also: nearly all actives have a fitted effect of over 55% in size; also: potency is read from the fitted curve at half-maximal effect
# Method in brief: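 Viability was measured as CellTiter-Glo luminescence (30 min, room temperature) in the same wells as the beta-lactamase readout. GeneBLAzer PPARd UAS-bla HEK293H cells received compound after 5 h plating and were incubated 17 h at 37 C.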
# [2] = molecular target: Peroxisome proliferator-activated receptor delta (Homo sapiens) (UniProt Q03181); experiment: qHTS assay to identify small molecule agonists of the peroxisome proliferator-activated receptor delta (PPARd) signaling pathway (AID 743212; calls by dose curve)
# Peroxisome proliferator-activated receptor delta (Homo sapiens), sequence (Q03181 whole entry, looked up): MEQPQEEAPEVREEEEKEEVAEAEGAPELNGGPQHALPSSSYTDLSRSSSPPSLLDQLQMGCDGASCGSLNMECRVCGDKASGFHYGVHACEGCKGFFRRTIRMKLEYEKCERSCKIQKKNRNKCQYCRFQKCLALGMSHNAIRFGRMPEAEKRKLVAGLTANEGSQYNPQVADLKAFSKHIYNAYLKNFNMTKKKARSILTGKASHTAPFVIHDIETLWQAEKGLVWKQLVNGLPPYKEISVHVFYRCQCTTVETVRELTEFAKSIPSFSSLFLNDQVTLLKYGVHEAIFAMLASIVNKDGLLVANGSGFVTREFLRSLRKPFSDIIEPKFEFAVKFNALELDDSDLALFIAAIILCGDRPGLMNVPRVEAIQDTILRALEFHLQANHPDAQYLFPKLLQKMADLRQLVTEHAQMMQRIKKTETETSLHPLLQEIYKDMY
# Method in brief: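 Read-out: beta-lactamase FRET fluorescence after 2 h room-temperature incubation with LiveBLAzer B/G substrate. Cells were HEK293H carrying a UAS-bla reporter for PPARd, treated at 37 C with DMSO-dissolved compounds.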
# [3] = qHTS assay to identify small molecule antagonists of the peroxisome proliferator-activated receptor delta (PPARd) signaling pathway - cell viability counter screen (AID 743213); also: nearly all actives have a fitted effect of over 50% in size
# Method in brief: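 PPARd-bla HEK293H cells (3000/well) got compound plus 300 nM L165041 agonist for 17 h at 37 C. Viability in the same wells came from CellTiter-Glo luminescence after 30 min at room temperature.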
# [4] = molecular target: Peroxisome proliferator-activated receptor delta (Homo sapiens) (UniProt Q03181); experiment: qHTS assay to identify small molecule antagonists of the peroxisome proliferator-activated receptor delta (PPARd) signaling pathway (AID 743215; active = well fitted inhibition curve with a large enough effect in the signal ratio in the repeat runs, not every such curve was filed as active; the % refers to the signal ratio;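 also: cells stimulated with agonist L165041 at 300 nM final during compound exposure; series mostly up to about 62 µM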)
# Method in brief: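 Screen format: qHTS, antagonist mode. HEK293H PPARd-bla cells received compound and 300 nM L165041 (final), 17 h, 37 C. Beta-lactamase detected via FRET substrate fluorescence, 2 h, room temperature.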
# [5] = molecular target: Bile acid receptor (Homo sapiens) (UniProt Q96RI1); experiment: qHTS assay to identify small molecule antagonists of the farnesoid-X-receptor (FXR) signaling pathway (AID 743217; active = well fitted inhibition curve with a large enough effect in the signal ratio in the repeat runs, not every such curve was filed as active; the % refers to the signal ratio)
# Bile acid receptor (Homo sapiens), sequence (Q96RI1 whole entry, looked up): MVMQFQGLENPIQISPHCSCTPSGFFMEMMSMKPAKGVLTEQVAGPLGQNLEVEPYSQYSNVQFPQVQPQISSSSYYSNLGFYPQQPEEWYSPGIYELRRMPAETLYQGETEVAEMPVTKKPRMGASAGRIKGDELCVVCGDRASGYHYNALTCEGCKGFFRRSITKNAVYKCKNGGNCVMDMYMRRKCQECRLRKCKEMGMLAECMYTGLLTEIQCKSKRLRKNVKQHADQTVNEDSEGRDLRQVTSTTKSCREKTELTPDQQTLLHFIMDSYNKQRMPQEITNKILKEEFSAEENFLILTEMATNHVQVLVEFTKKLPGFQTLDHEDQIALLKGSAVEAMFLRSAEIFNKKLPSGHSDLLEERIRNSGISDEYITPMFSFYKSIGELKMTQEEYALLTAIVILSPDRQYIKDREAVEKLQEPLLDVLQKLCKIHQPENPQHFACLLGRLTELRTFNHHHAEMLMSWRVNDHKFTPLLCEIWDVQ
# Method in brief: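 Quantitative HTS, beta-lactamase reporter format: FXR-UAS-bla HEK 293T cells co-treated 16 h at 37 °C with compounds and 50 uM final chenodeoxycholic acid, then read by B/G FRET fluorescence.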
# [6] = qHTS assay to identify small molecule antagonists of the farnesoid-X-receptor (FXR) signaling pathway - cell viability counter screen (AID 743221; active = well fitted cell-killing curve with a large enough effect in the repeat runs, not every such curve was filed as active; also: nearly all actives have a fitted effect of over 50% in size)
# Method in brief: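 Cytotoxicity counter screen run in the FXR-bla reporter wells: HEK 293T cells exposed to compound with 50 uM (final) chenodeoxycholic acid for 16 h, 37 C, then viability measured by CellTiter-Glo luminescence after 30 min, room temperature.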
# [7] = molecular target: Bile acid receptor (Homo sapiens) (UniProt Q96RI1); experiment: qHTS assay to identify small molecule agonists of the farnesoid-X-receptor (FXR) signaling pathway (AID 743220; active = well fitted activation curve with a large enough effect in the signal ratio in the repeat runs, not every such curve was filed as active; the % refers to the signal ratio)
# Method in brief: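 FXR-UAS-bla HEK 293T cells carrying a UAS-driven beta-lactamase reporter were plated for 5 h at 37C/5% CO2, then exposed to DMSO-dissolved Tox21 10K compounds for 16 h at 37C. A LiveBLAzer B/G FRET substrate was loaded for 2 h at room temperature before fluorescence reading.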
# [8] = molecular target: Vitamin D3 receptor (Homo sapiens) (UniProt P11473); experiment: qHTS assay to identify small molecule agonists of the vitamin D receptor (VDR) signaling pathway (AID 743222; calls by dose curve)
# Vitamin D3 receptor (Homo sapiens), sequence (P11473 whole entry, looked up): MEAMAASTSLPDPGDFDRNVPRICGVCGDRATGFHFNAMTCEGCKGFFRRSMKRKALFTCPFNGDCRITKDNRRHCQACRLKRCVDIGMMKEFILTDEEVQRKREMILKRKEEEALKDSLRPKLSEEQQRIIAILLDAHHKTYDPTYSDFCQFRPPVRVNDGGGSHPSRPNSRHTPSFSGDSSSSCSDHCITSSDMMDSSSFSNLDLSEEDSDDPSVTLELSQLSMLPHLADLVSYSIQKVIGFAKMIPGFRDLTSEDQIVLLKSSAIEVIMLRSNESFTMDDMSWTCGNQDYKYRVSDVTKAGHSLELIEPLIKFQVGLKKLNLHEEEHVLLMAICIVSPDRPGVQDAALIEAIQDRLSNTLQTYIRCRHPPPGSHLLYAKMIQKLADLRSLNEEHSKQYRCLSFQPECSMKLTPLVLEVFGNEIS
# Method in brief: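 Using LiveBLAzer B/G FRET detection, agonism was scored in VDR-bla cells exposed overnight (16 h, 37C) to DMSO-dissolved compounds; substrate incubation was 2 h at room temperature.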
# [9] = molecular target: Vitamin D3 receptor (Homo sapiens) (UniProt P11473); experiment: qHTS assay to identify small molecule antagonists of the vitamin D receptor (VDR) signaling pathway (AID 743223; active = well fitted inhibition curve with a large enough effect in the signal ratio in the repeat runs, not every such curve was filed as active; the % refers to the signal ratio)
# Method in brief: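 Antagonist mode: compound added to VDR-bla cells alongside agonist 1alpha,25-dihydroxyvitamin D3 (3 nM final), incubation 16 h at 37C. Read-out is LiveBLAzer FRET fluorescence, 2 h at room temperature.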
# [10] = qHTS assay to identify small molecule agonists of the farnesoid-X-receptor (FXR) signaling pathway - cell viability counter screen (AID 743218); also: nearly all actives have a fitted effect of over 45% in size
# Method in brief: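 Same-well cytotoxicity check on FXR-UAS-bla HEK 293T cells: 5 h attachment, 16 h compound at 37 C, CellTiter-Glo luminescence read at room temperature after 30 min.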
Compound,Potency [1],outcome [2],outcome [3],outcome [4],Potency [5],outcome [6],outcome [7],outcome [8],outcome [9],Potency [10]
CC(C)NCC(O)c1ccc(N)c(C#N)c1 (centres undefined),inactive,inactive,inactive,inactive,inactive,inactive,–,–,–,–
ClCC(Cl)(Cl)Cl,inactive,inactive,inactive,inactive,inactive,inactive,inactive,inactive,inactive,–
CC(C=O)Cc1ccc2c(c1)OCO2 (centres undefined),inactive,inactive,inactive,inactive,inactive,inactive,inactive,inactive,–,inactive
N#CC(O)c1ccccc1 (centres undefined),inactive,inactive,inactive,inactive,inactive,–,inactive,inactive,–,inactive
CC(=O)Nc1cc([As](=O)(O)O)ccc1O,inactive,inactive,inactive,inactive,inactive,–,inactive,inactive,–,inactive
CCC(Cl)[N+](=O)[O-] (centres undefined),inactive,inactive,inactive,inactive,inactive,–,inactive,inactive,inactive,inactive
O=C(O)c1cccc(Cl)c1,inactive,inactive,inactive,inactive,inactive,inactive,inactive,inactive,inactive,inactive
COc1cc(OC)nc(NC(=O)NS(=O)(=O)c2ncccc2OCC(F)(F)F)n1,inactive,inactive,inactive,inactive,inactive,inactive,inactive,inactive,inactive,inactive
CNC(=O)Oc1c(C(C)(C)C)cc(C)cc1C(C)(C)C,inactive,inactive,inactive,inactive,inactive,inactive,inactive,inactive,inactive,inactive
CNC(=O)N(C)c1nc2ccccc2s1,inactive,inactive,inactive,inactive,inactive,inactive,inactive,inactive,–,inactive
C[C@H]1CCC[C@H](O)CCCCCc2cc(O)cc(O)c2C(=O)O1,inactive,inactive,inactive,inactive,–,–,–,–,–,inactive
Cc1cnc[nH]1,inactive,inactive,inactive,inactive,inactive,inactive,inactive,inactive,–,inactive
CCNc1nc(NC(C)C)nc(OC)n1,inactive,inactive,inactive,inactive,inactive,inactive,inactive,inactive,inactive,inactive
CC(C)CC(N(C)C)C1(c2ccc(Cl)cc2)CCC1 (centres undefined),inactive,inactive,inactive,inactive,inactive,–,inactive,inactive,inactive,inactive
CC(=O)CCc1ccc2c(c1)OCO2,inactive,inactive,inactive,inactive,inactive,inactive,inactive,–,–,inactive
O=[N+]([O-])c1cc(Cl)c(Cl)c(Cl)c1,inactive,inactive,inactive,inactive,inactive,inactive,inactive,inactive,inactive,–
Nc1n[nH]c(N)n1,inactive,inactive,inactive,inactive,inactive,inactive,inactive,inactive,–,inactive
CC1(C)COP(Oc2ccccc2)OC1,inactive,inactive,inactive,inactive,inactive,inactive,inactive,inactive,inactive,inactive
ClC(Br)Br,inactive,inactive,inactive,inactive,–,inactive,inactive,–,–,inactive

Compound,Potency [1],outcome [2],outcome [3],outcome [4],Potency [5],outcome [6],outcome [7],outcome [8],outcome [9],Potency [10]
Cc1cc(C)c(C(=O)P(=O)(C(=O)c2c(C)cc(C)cc2C)c2ccccc2)c(C)c1,inactive,inactive,inactive,inactive,inactive,inactive,inactive,–,inactive,–
C[C@@H]1CN(C2CCC(C#N)(c3ccc(F)cc3)CC2)CC[C@]1(C(=O)O)c1ccccc1 (some centres undefined),inactive,inactive,inactive,inactive,inactive,inactive,inactive,inactive,inactive,–
CCCCCCI,inactive,inactive,inactive,inactive,inactive,inactive,inactive,–,–,inactive
O=C1OC(=O)C2C1C1(Cl)C(Cl)=C(Cl)C2(Cl)C1(Cl)Cl (centres undefined),inactive,inactive,inactive,inactive,inactive,inactive,inactive,inactive,–,inactive
CCCCc1ccc(O)cc1,inactive,inactive,inactive,inactive,inactive,inactive,inactive,–,–,inactive
C=CC1CC=CCC1 (centres undefined),inactive,inactive,inactive,inactive,inactive,inactive,inactive,inactive,–,inactive
C(CCOCC1CO1)COCC1CO1 (centres undefined),inactive,inactive,inactive,inactive,inactive,inactive,inactive,inactive,–,–
CC(=O)[C@H]1CC[C@H]2[C@@H]3CC[C@H]4C[C@H](O)CC[C@]4(C)[C@H]3C(=O)C[C@]12C,inactive,inactive,inactive,inactive,inactive,inactive,inactive,inactive,–,inactive
CC1=C(C(=O)Nc2ccccc2)S(=O)(=O)CCO1,54.9 µM (active),–,–,–,–,–,–,–,–,–
COC(=O)c1ccccc1S(=O)(=O)NC(=O)N(C)c1nc(C)nc(OC)n1,inactive,inactive,inactive,inactive,inactive,inactive,inactive,–,–,inactive
Nc1c(Br)cc([N+](=O)[O-])cc1[N+](=O)[O-],inactive,inactive,inactive,inactive,inactive,inactive,inactive,inactive,–,inactive
N#CC(Cl)(Cl)Cl,inactive,inactive,inactive,inactive,inactive,inactive,inactive,–,–,–
CCCCC(=O)Cl,inactive,inactive,inactive,inactive,inactive,–,inactive,inactive,–,inactive
CC1CCCCC1NC(=O)Nc1ccccc1 (centres undefined),inactive,inactive,inactive,inactive,inactive,–,inactive,inactive,inactive,inactive
O=C(Cc1ccccc1)OCc1ccccc1,inactive,inactive,inactive,inactive,inactive,inactive,inactive,inactive,–,inactive
Fc1cc(Br)ccc1CBr,inactive,inactive,inactive,inactive,inactive,inactive,inactive,inactive,inactive,–
CCCCOP(=O)(O)OCCCC,inactive,inactive,inactive,inactive,inactive,inactive,inactive,–,–,inactive
CC(N)=S,inactive,inactive,inactive,inactive,inactive,inactive,inactive,inactive,inactive,inactive
O=[N+]([O-])c1ccc2c3c(cccc13)CC2,inactive,inactive,inactive,inactive,–,inactive,inactive,inactive,inactive,inactive

Compound,Potency [1],outcome [2],outcome [3],outcome [4],Potency [5],outcome [6],outcome [7],outcome [8],outcome [9],Potency [10]
COC(=O)C1=CCCN(C)C1,inactive,inactive,inactive,inactive,–,inactive,inactive,inactive,inactive,inactive
O=C1c2ccccc2C(=O)c2ccccc21,inactive,inactive,inactive,inactive,–,inactive,–,inactive,–,inactive
COC(=O)C(C)Oc1ccc(Oc2ccc(Cl)cc2Cl)cc1 (centres undefined),inactive,inactive,inactive,inactive,–,inactive,inactive,inactive,inactive,inactive
CCOC(=O)NC(=S)Nc1ccccc1NC(=S)NC(=O)OCC,inactive,inactive,inactive,inactive,–,inactive,–,inactive,–,inactive
CN1C[C@@H](NS(=O)(=O)N(C)C)C[C@@H]2c3cccc4c3c(cn4C)C[C@H]21,inactive,inactive,inactive,inactive,–,inactive,–,inactive,–,inactive
CNC(=O)Oc1ccccc1C1OCCO1,inactive,inactive,inactive,inactive,–,inactive,inactive,inactive,–,inactive
CCC(=O)C(CCN(C)C)(c1ccccc1)c1ccccc1,inactive,inactive,inactive,inactive,–,inactive,–,inactive,–,inactive
CNC(=O)Oc1ccc(N(C)C)c(C)c1,inactive,inactive,inactive,inactive,–,inactive,inactive,–,–,inactive
Nc1ccccc1Cl,inactive,inactive,inactive,inactive,–,–,inactive,inactive,–,inactive
CSc1ccc(C(=O)C(C)(C)N2CCOCC2)cc1,inactive,inactive,inactive,inactive,–,–,inactive,inactive,inactive,inactive
COc1ncc(F)c2nc(S(=O)(=O)Nc3c(F)cccc3F)nn12,inactive,inactive,inactive,inactive,–,inactive,–,–,–,inactive
CNC(=O)O/N=C(\C)SC,inactive,inactive,inactive,inactive,–,inactive,–,inactive,–,inactive
CCCCOC(=O)c1ccccc1N,inactive,inactive,inactive,inactive,–,inactive,inactive,inactive,–,inactive
Cc1coc2c1CCC(C)C2 (centres undefined),inactive,inactive,inactive,inactive,–,inactive,–,inactive,–,inactive
CC(C)[N+](=O)[O-],inactive,inactive,inactive,inactive,–,–,inactive,inactive,inactive,inactive
ClCC(Cl)Cl,inactive,inactive,inactive,inactive,–,inactive,–,inactive,–,inactive
CC(C)COP(=O)(OCC(C)C)OCC(C)C,inactive,inactive,inactive,inactive,–,inactive,inactive,inactive,–,inactive
CCOC(=O)C(c1c(O)c2ccccc2oc1=O)c1c(O)c2ccccc2oc1=O,inactive,inactive,inactive,inactive,–,inactive,–,–,–,inactive
CCOC(=O)CP(=O)(OCC)OCC,inactive,inactive,inactive,inactive,–,inactive,inactive,–,–,inactive
